Reference: PubChem BioAssay (NCATS)
Results filed as inconclusive are left out. Active and inactive are the calls of the source. The call rests on the fitted dose curve.

target: Bile acid receptor (Homo sapiens) (UniProt Q96RI1); experiment: qHTS assay for small molecule antagonists of farnesoid X receptor signaling (AID 588526); conditions: HEK293T FXR-UAS-bla, beta-lactamase ratio, antagonist mode; series mostly up to 76.7 µM
Text: NIH Chemical Genomics Center [NCGC] U.S. Environmental Protection Agency [EPA] National Institutes of Environmental Health Sciences [NIEHS] National Toxicology Program [NTP] NCGC Assay Overview The farnesoid-X-receptor (FXR), a nuclear hormone receptor is highly expressed in liver, intestine, kidney and adrenal cortex. Natural ligands of FXR are the bile acids (Cholic acid, Chenodeoxy cholic acid etc). It is an important regulator of diverse metabolic pathways, including the bile acid homeostasis, lipid and glucose metabolisms. FXR regulates the expression of target genes by binding either as a monomer or as a heterodimer with RXR (retinoid X receptor). As FXR regulates a large number of target genes involved in bile acid, lipoprotein and glucose metabolisms, it is a potential pharmacological target for bile acid and lipid disorders. Thus screening environmental chemicals on FXR signaling can be used for the studies focused on metabolic syndrome, hepatic and intestinal toxicity etc.
NCGC Assay Protocol Summary Using a beta-lactamase reporter-gene under control of Farnesoid X receptor (FXR) response element, a cell-based assay [GeneBLAzer FXR-UAS-bla assay developed by Invitrogen] was used to measure FXR ligands signaling. GeneBLAzer FXR-UAS-bla HEK293T cells were used with assay medium containing 10% dialyzed FBS. The assay was performed in clear bottom black Greiner 1536-well plates. Guggulsterone were used in the screen as the positive control. Library compounds were measured for their ability to inhibit the reporter gene activity. Compounds were screened in a titration series in 1536-well format. The fluorescence intensity (405 nm excitation, 460/530 nm emission) was measured using an EnVision plate reader. Data was normalized relative to Chenodeoxycholic acid (50 uM, 100%), and DMSO only wells (basal, 0%). Concentration-response titration points for each compound were fitted to the Hill equation yielding concentrations of half-maximal inhibition (IC50) and maximal response (efficacy) values. qHTS protocol for FXR beta-lactamase assay in antagonist mode [Step] [Parameter] [Value] [Description] 1. Reagent; 5 uL; 5000 cells/well 2. Incubation; 37 C for 5-7 hrs 3. Compounds; 23 nL; 0.59 nM to 92 uM 4. Controls (Guggulsterone, FXR antagonist); 23 nL, - One column of dose response, start 200 uM, 1:2 dilutions in duplicates 5. Agonist (Stimulator); 1uL; Chenodeoxycholic acid at 100 uM and 50 uM final concentrations 6. Incubation; 37 C for 16 hrs 7. Detection reagent; 1 uL of CCF4-dye 8. Incubation; RT for 2 hrs 9. Detection; Fluorescence; Envision plate reader

Sequence of Bile acid receptor (Homo sapiens) (Q96RI1 whole entry, looked up): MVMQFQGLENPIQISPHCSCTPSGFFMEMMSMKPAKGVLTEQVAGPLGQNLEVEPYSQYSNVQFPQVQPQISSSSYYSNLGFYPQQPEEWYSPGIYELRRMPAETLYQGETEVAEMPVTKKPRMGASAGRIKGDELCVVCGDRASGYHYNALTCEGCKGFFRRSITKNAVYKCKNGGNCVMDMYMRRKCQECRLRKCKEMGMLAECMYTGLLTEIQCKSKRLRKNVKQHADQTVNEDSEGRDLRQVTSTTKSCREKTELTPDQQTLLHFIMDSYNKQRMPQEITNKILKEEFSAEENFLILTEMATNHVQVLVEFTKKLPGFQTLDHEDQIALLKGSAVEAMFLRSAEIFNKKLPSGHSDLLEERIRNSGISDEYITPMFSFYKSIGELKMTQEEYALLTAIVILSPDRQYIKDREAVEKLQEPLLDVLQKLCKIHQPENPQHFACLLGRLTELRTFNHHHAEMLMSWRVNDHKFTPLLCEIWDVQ

Row | SMILES | outcome
1 | Cc1ccc(C#N)cc1 | inactive
2 | CC(C=O)Cc1ccc(C(C)(C)C)cc1 (stereo not given) | inactive
3 | CC(O)CC(C)O (stereo not given) | inactive
4 | CC(=O)c1cccc([N+](=O)[O-])c1 | inactive
5 | CC(C)CCOC(=O)/C=C/c1ccccc1 | inactive
6 | Cc1cc(C)cc(N)c1 | inactive
7 | O=C(O)c1ccccc1Cl | inactive
8 | CCOCCO | inactive
9 | Cc1ccccc1Br | inactive
10 | O=C(O)CCSSCCC(=O)O | inactive
11 | Cc1cc(C)cc([N+](=O)[O-])c1 | inactive
12 | Cc1ccc(C)o1 | inactive
13 | C=C(C)C(=O)OCCCCCC | inactive
14 | Cc1ccc2cccnc2c1 | inactive
15 | Cc1ccc(S(=O)(=O)NC2CCCCC2)cc1 | inactive
16 | CC=O | inactive
17 | O=C(O)c1c(Cl)cccc1Cl | inactive
18 | COC(=O)CCC(=O)OC | inactive
19 | CNC(=O)c1ccccc1 | inactive
20 | CC(=O)c1ccccn1 | inactive

Row | SMILES | outcome
21 | CCC(C)(C)C | inactive
22 | Cc1cccc([N+](=O)[O-])c1C(=O)O | inactive
23 | CC(=O)OC(C)C | inactive
24 | Nc1cccc2c(=O)[nH][nH]c(=O)c12 | inactive
25 | Cc1ccc(C)c(N)c1 | inactive
26 | O=C1OC(=O)c2c(Cl)c(Cl)c(Cl)c(Cl)c21 | inactive
27 | CCC(C)(C)C(=O)O | inactive
28 | O=C(O)c1ccc(Cl)c(Cl)c1 | inactive
29 | Cc1c(C(=O)O)cccc1[N+](=O)[O-] | inactive
30 | CCC(C)(C)OC | inactive
31 | CCC(C)=O | inactive
32 | N#CC1(O)CCCCC1 | inactive
33 | C=Cc1ccc(C=C)cc1 | inactive
34 | CCCCCCCCC/C=C/CC1CC(=O)OC1=O (stereo not given) | inactive
35 | CCCCCO | inactive
36 | Nc1cc(Cl)c(N)c(Cl)c1 | inactive
37 | Nc1c(Cl)cc(Cl)cc1Cl | inactive
38 | N#Cc1ccccc1 | inactive
39 | CCCCCCCCCCCCC1CO1 (stereo not given) | inactive
40 | C=CC(=O)OCCCC | inactive
